# Data taken from the antibiotic and cytotoxicity screens of Wong et al. (2023).
# Hit rate of the full screen: of about 39,000 compounds, about 1,500 (3.8%) were called active. This excerpt belongs to a sample that is enriched for actives.
# Test system: HSkMC (human skeletal muscle cells)
# Assay: cytotoxicity call (relative viability < 0.9)
# Conditions: 10 µM
row,Structure (SMILES),cytotoxicity call
1,Clc1ccc(C(c2ccc(Cl)cc2)[n+]2ccn(C[C@@H](OCc3ccc(Cl)cc3Cl)c3ccc(Cl)cc3Cl)c2)cc1,active
2,COCC#Cc1ccc([C@H]2[C@@H](CO)N3C(=O)CN(C(=O)c4cccnc4)C[C@@H]23)cc1,inactive
3,C[C@H](CO)N1C[C@H](C)[C@H](CN(C)C(=O)CN2CCOCC2)Oc2ncc(C#C[C@@H](C)O)cc2C1=O,inactive
4,COc1ccc(NC(=O)N(C)C[C@H]2OCCCC[C@@H](C)Oc3ccc(NC(=O)Nc4ccc5c(c4)OCO5)cc3C(=O)N([C@@H](C)CO)C[C@H]2C)cc1,inactive
5,COc1ccccc1S(=O)(=O)N(C)C[C@@H]1Oc2c(NC(=O)Nc3cccc4ccccc34)cccc2C(=O)N([C@@H](C)CO)C[C@H]1C,inactive
6,COc1ccc(NC(=O)Nc2ccc3c(c2)C(=O)N([C@H](C)CO)C[C@@H](C)[C@@H](CN(C)Cc2ccc(C(F)(F)F)cc2)OCCCC[C@@H](C)O3)cc1,active
7,C=CCC[C@@H](Cc1ccc(F)cc1)C(=O)OC[C@@H](Cc1c[nH]c2ccccc12)NC(=O)[C@H](CC=C)CC(=O)N[C@@H](CO)Cc1ccccc1,inactive
8,Cc1ccc(S(=O)(=O)Nc2ccc3c(c2)C(=O)N([C@@H](C)CO)C[C@H](C)[C@H](CN(C)Cc2ccc(C(F)(F)F)cc2)O3)cc1,inactive
9,C[C@@H]1CN([C@H](C)CO)C(=O)c2cc(C#Cc3ccccc3F)cnc2O[C@@H]1CN(C)C(=O)Cc1ccncc1,inactive
10,COc1ccc(S(=O)(=O)N(C)C[C@@H]2Oc3ccc(NS(=O)(=O)c4c(C)noc4C)cc3C(=O)N([C@H](C)CO)C[C@@H]2C)cc1,inactive
11,COCC(=O)Nc1ccc2c(c1)OC[C@@H](C)N(C(=O)Cc1cccnc1)C[C@@H](C)[C@@H](OC)CN(C)C2=O,inactive
12,C[C@H]1CN([C@@H](C)CO)C(=O)c2cccc(NC(=O)Nc3ccccc3)c2O[C@H]1CN(C)Cc1ccc(C(=O)Nc2ccccc2N)cc1,active
13,CC(C)[C@@H](CC[C@@H](C)[C@H]1CC[C@H]2[C@@H]3[C@H](O)C[C@H]4C[C@@H](NCCCNCCCCN)CC[C@]4(C)[C@H]3CC[C@]12C)OS(=O)(=O)O,active
14,Cc1noc(C)c1NC(=O)Nc1cccc2c1O[C@H](CN(C)Cc1ccc(Oc3ccccc3)cc1)[C@@H](C)CN([C@H](C)CO)C2=O,inactive
15,CCCNc1nc(=O)c(C)n[nH]1,inactive
16,C[C@@H]1CN([C@@H](C)CO)C(=O)c2cc(N(C)C)ccc2O[C@@H](C)CCCCO[C@@H]1CN(C)C(=O)CCCN(C)C,inactive
17,C[C@@H]1CN([C@@H](C)CO)S(=O)(=O)c2ccc(C#CC(C)(C)O)cc2O[C@@H]1CN(C)Cc1ccc(F)cc1,inactive
18,O=C(/C=C/c1ccc(O)c(O)c1)O[C@]1(C(=O)O)C[C@@H](O)[C@H](O)[C@H](O)C1,inactive
19,C[C@H]1CN([C@@H](C)CO)C(=O)Cc2cc(NC(=O)Nc3ccc4c(c3)OCO4)ccc2O[C@H]1CN(C)Cc1ccc(-c2ccccc2)cc1,inactive
20,Cc1ccc(S(=O)(=O)Nc2ccc3c(c2)CC(=O)N([C@H](C)CO)C[C@@H](C)[C@@H](CN(C)Cc2ccncc2)O3)cc1,inactive

row,Structure (SMILES),cytotoxicity call
1,CC(C)CC#Cc1ccc2c(c1)O[C@H](CN(C)C(=O)c1ccncc1)[C@H](C)CN([C@@H](C)CO)S2(=O)=O,inactive
2,COc1ccc(S(=O)(=O)Nc2ccccc2CN(C)C/C=C/c2ccc(Cl)cc2)cc1.O=P(=O)OO,inactive
3,C[C@H](CO)N1C[C@H](C)[C@H](CN(C)S(=O)(=O)c2ccc(F)cc2)Oc2cc(C#Cc3ccncc3)ccc2S1(=O)=O,inactive
4,Cc1ccc(S(=O)(=O)N(C)C[C@@H]2Oc3ccc(NS(=O)(=O)c4c(C)noc4C)cc3CC(=O)N([C@H](C)CO)C[C@H]2C)cc1,inactive
5,COc1ccc(NC(=O)Nc2ccc3c(c2)C(=O)N([C@H](C)CO)C[C@H](C)[C@H](CN(C)C(=O)Nc2c(C)noc2C)OCCCC[C@H](C)O3)cc1,inactive
6,COc1ccc([Si](C)(C)[C@@H]2[C@@H](CC(=O)N3Cc4ccccc4C[C@H]3CO)O[C@]3(C(=O)N(Cc4ccc(N5CCC5=O)cc4)c4ccccc43)[C@H]2C)cc1,inactive
7,C[C@@H]1CCCCO[C@@H](CN(C)S(=O)(=O)c2ccc(F)cc2)[C@H](C)CN([C@H](C)CO)C(=O)c2cc(NS(=O)(=O)c3ccc(Cl)cc3)ccc2O1,inactive
8,C[C@@H]1CCCCO[C@H](CN(C)C(=O)c2ccccc2)[C@H](C)CN([C@@H](C)CO)C(=O)c2cc(NC(=O)CCCCCC(=O)Nc3ccccc3N)ccc2O1,inactive
9,Cc1c(C(=O)Nc2ccc(Oc3ccnc4cc(OCC(C)(C)O)ccc34)c(F)c2)c(=O)n(-c2ccccc2)n1C,active
10,O=C(N[C@@H](c1ccccc1)c1ccc2ccccc2n1)C1CCN(CCOc2ccc(Cl)cc2)CC1,inactive
11,C[C@@H]1CN([C@H](C)CO)S(=O)(=O)c2ccc(C#CC(C)(C)O)cc2O[C@H]1CN(C)C(=O)C1CCCCC1,inactive
12,C[C@@H]1CN([C@@H](C)CO)C(=O)c2cc(NC(=O)Cc3cn(C)c4ccccc34)ccc2O[C@@H]1CN(C)Cc1ccc(C(F)(F)F)cc1,inactive
13,Cc1ccc(S(=O)(=O)Nc2ccc3c(c2)C(=O)N([C@@H](C)CO)C[C@H](C)[C@@H](CN(C)Cc2ccc(Cl)c(Cl)c2)OCCCC[C@@H](C)O3)cc1,active
14,COc1ccc(NC(=O)Nc2cccc3c2O[C@@H](CN(C)Cc2ccc(Cl)c(Cl)c2)[C@H](C)CN([C@@H](C)CO)C3=O)cc1,inactive
15,Cc1ccc(S(=O)(=O)Nc2ccc3c(c2)C(=O)N([C@H](C)CO)C[C@H](C)[C@H](CN(C)S(C)(=O)=O)OCCCC[C@@H](C)O3)cc1,inactive
16,Cc1noc(C)c1NC(=O)Nc1cccc2c1O[C@@H](CN(C)S(=O)(=O)c1ccccc1)[C@H](C)CN([C@@H](C)CO)C2=O,inactive
17,COc1ccc(C#Cc2ccc([C@H]3[C@H]4CN(S(=O)(=O)c5cn(C)cn5)CCCCN4[C@H]3CO)cc2)cc1,inactive
18,C[C@H]1CN([C@@H](C)CO)C(=O)c2c(c3ccccc3n2C)-c2ccccc2CO[C@@H]1CN(C)C(=O)Nc1cccc(Cl)c1Cl,active
19,C[C@@H]1CN([C@@H](C)CO)C(=O)Cc2cc(NS(=O)(=O)c3cccs3)ccc2O[C@@H]1CN(C)S(=O)(=O)c1cccs1,inactive
